# Marburg entry inh: inhibitors of Marburg virus binding or cell entry; Potency, µM (titrated, usually from 37.8 µM), for the others: at the highest dose activity change, negative = inhibition, actives largely listed as inhibitors; Marburg virus pseudotyped entry inhibition, cell reporter; hit rate 1.8% among 300,000; AID 540276; calls by dose curve; tested in HEK293 cells; note: potency is the fitted concentration of half-maximal effect
# FMDV antiviral: foot and mouth disease virus antiviral activity; FMDV antiviral cell-based qHTS; Potency, µM (doses to about 57.9 µM), for the others: at the highest dose activity change, negative = inhibition, hits mostly inhibitors; hit rate 1.2% among 410,000; calls by dose curve; tested in HEK293T cells; note: read-out not given here; potency is the fitted concentration of half-maximal effect; nearly all actives have a fitted effect of over 45% in size
# HCMV antiviral: inhibitors of human cytomegalovirus | activity change, negative = inhibition, % at 57.5 µM | AID 1259415 | HFF cells, HCMV-luciferase reporter, 72 h; stronger effect = lower value | hit rate 4.5% among 410,000; in the data active = activity change below about -60%; inconclusive = no clear call, values can overlap the other calls; inactive = above about -39%
#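 Inhibition of viral replication was scored as loss of reporter luminescence in HFFs infected with HCMV-luciferase (MOI 1 PFU/cell) for 72 h; compounds tested at 2 doses, normalized to buffer and Salinomycin controls.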
# LASV entry inh: inhibitors of Lassa virus binding or cell entry; Lassa virus pseudotype entry inhibition, cell reporter; AID 540256; Potency, µM (top dose mostly 37.9 µM), without a hit: at the highest dose activity change, negative = inhibition, actives largely listed as inhibitors; hit rate 1.2% among 300,000; calls by dose curve; tested in HEK293 cells; note: potency is the fitted concentration of half-maximal effect; nearly all actives have a fitted effect of over 50% in size
# Vaccinia mCherry: vaccinia inhibition (mCherry reporter) | Vaccinia virus mCherry reporter infection, fluorescence | Potency, µM (top dose mostly 36.5 µM), inactives show at the highest dose activity change, negative = inhibition, most hits filed as inhibitors | hit rate 0.63% among 310,000; calls by dose curve; tested in A549 cells; note: potency is the fitted concentration of half-maximal effect; nearly all actives have a fitted effect of over 35% in size
# Vaccinia Venus: vaccinia inhibition (Venus reporter). Vaccinia virus Venus reporter expression, fluorescence. Potency, µM (highest dose often 36.5 µM), for inactives: top-dose activity change, negative = inhibition, hits mostly inhibitors. hit rate 0.46% among 330,000; calls by dose curve; tested in A549 cells; note: potency is the fitted concentration of half-maximal effect; nearly all actives have a fitted effect of over 30% in size
# Numbers without * were called inactive; i = inactive; ? = inconclusive; nt = no result shown; ! = not confirmed by another sample; [ ] = dose if it differs, or a comment. This is a sample that favours compounds with a hit; in the whole collection about 6.5% have one here. % is set by controls: 0 for no effect and ±100 for the full control effect.
SMILES,Marburg entry inh,FMDV antiviral,HCMV antiviral,LASV entry inh,Vaccinia mCherry,Vaccinia Venus
Cc1occc1C(=O)N1CCCC(Nc2ccc(C(C)C)cc2)C1 (stereo unspecified),?,0%,-65*,7%,-26%,-23%
Cn1cnc([N+](=O)[O-])c1Cl,0%,?,12,-16%,-4%,-20%
O=C(Nc1cccc(F)c1)c1ccc(Br)o1,?,52%,-97*,4%,-10%,-3%
O=C(CNC(=O)C1CCCCC1)OCc1ccccc1,nt,nt,nt,nt,23%,15%
C=C1C(=O)O[C@@H]2[C@H]1[C@@H](OC(=O)/C(C)=C/C)C/C(C)=C\C(=O)/C=C(\C)[C@@H]2O,nt,28µM*,-98*,nt,?,11µM*
Oc1ccc(C=NNC(=S)Nc2cccnc2)nc1,?,27%,-69*,10µM*,-26%,-22%
CCN(C(=O)Cn1c(=O)n(CC2CCC(C(=O)NC)CC2)c(=O)c2sccc21)c1ccccc1 (stereo unspecified),nt,-16%,2,5%[46.1 µM],-4%,-7%
Cc1ccc(NC(=O)Cn2c(-c3ccc4c(c3)OCO4)cn(-c3ccccc3)c2=O)cc1,?,25%,77,-4%[46.1 µM],-3%,-9%
O=C(Nc1cccnc1)C12CC3CC(CC(C3)C1)C2,-19%,-18%,-64*,5%,1%,2%
COc1cccc(OC)c1OCC(=O)Nc1ccc(S(=O)(=O)N2CCCC2)cc1,nt,25µM*,-25,nt,nt,nt
CCOc1cccc(C2C=C(c3ccc4c(c3)OCO4)NC(c3cccc(Br)c3)N2)c1O (stereo unspecified),nt,nt,nt,nt,21%,-16%
COc1ccc(/C=N/NC(=O)CCSc2nc3ccccc3s2)cc1OC,-15%,0%,-7,-6%,nt,nt
COc1cccc(OC)c1OCCNCC1COc2ccccc2O1 (stereo unspecified),13µM*!,-28%,-2,-6%,-7%,-10%
COCCN=c1scc(-c2cc(OC)c(OC)c(OC)c2)n1/N=C/c1c(C)[nH]c2ccccc12,11µM*,?,44,?,?,?
C=C1C(=O)O[C@@H]2C[C@@H](C)[C@@H]3C=CC(=O)[C@@]3(C)[C@@H](OC(=O)CC(=O)O[C@H]3[C@@H]4C(=C)C(=O)O[C@@H]4C[C@@H](C)[C@@H]4C=CC(=O)[C@]43C)[C@H]12,nt,?,-98*,nt,?,2.5µM*
CCc1ccc(N(C(=O)c2snc(C(N)=O)c2N)C(C(=O)NCC2CCCO2)c2ccco2)cc1 (stereo unspecified),-14%[46.1 µM],5%,-60*,-15%,i,0%
COC(=O)Cn1c(=NC(=O)c2nc3ccccc3s2)sc2cc(S(N)(=O)=O)ccc21,13%,0%,-89*,0%,-1%,-8%
COc1ccc(-c2csc(NC(CO)c3nc4ccccc4n3Cc3ccc(C)cc3)n2)cc1 (stereo unspecified),nt,18%,4,nt,-29%,?
O=C(/C=C/c1ccc([N+](=O)[O-])cc1)c1cccs1,nt,2%,-76*,nt,i,3%
COc1ccc(-c2nc3scc(CCNS(=O)(=O)c4ccc(F)cc4F)n3n2)cc1OC,nt,-18%,-17,-20%[46.1 µM],-9%,-9%
COc1cc(/C=N/NS(=O)(=O)c2ccc3ccccc3c2)ccc1OCc1ccc(C(=O)O)cc1,0.89µM*,-36%,35,?,i,18%
COc1ccc(C(=O)N2CCC3(CC2)CN(c2ncccn2)C3)cc1,nt,-11%,nt,nt,nt,nt
CCCCOc1cccc(C(=O)Nc2ccc3oc(-c4cccnc4)nc3c2)c1,nt,16µM*,-33,26%[46.1 µM],-20%,-15%
COc1ccc(/C=C/C(=O)Nc2ccc3nc4c(c(Nc5ccccc5OC)c3c2)CCCC4)cc1,?,0%,-102*,22%[46.1 µM],-12%[7.34 µM],-23%[7.34 µM]
CCOC(=O)c1sc2ccccc2c1S(=O)(=O)N1CCN(c2cc(C)ccc2C)CC1,nt,-12%,3,-5%[46.1 µM],-8%,1%
O=C(NC1CCC1)O[C@H]1CC[C@@]23CCCN2C(=O)CCC[C@H]3[C@H]1Cc1ccccc1,nt,nt,-21,nt,nt,nt
COc1ccc(-c2nc(C)c(CCNC(=O)C(=O)Nc3ccccc3C#N)s2)cc1OC,nt,-10%,-1,17%[46.1 µM],4%,7%
COc1ccccc1C(=O)COC(=O)c1cc([N+](=O)[O-])ccc1N1CCOCC1,?,7%,-12,-10%,i,-8%

# Compound activity deposited in PubChem by National Center for Advancing Translational Sciences (NCATS).
